Screens: PubChem BioAssay, National Center for Advancing Translational Sciences (NCATS)
An excerpt weighted towards active compounds, which were near 17% of everything screened.
HepG2 tox: kills HepG2 cells in TGF-b inhibitor counter-screen; HepG2 CAGA-GFP viability, ATP luminescence, 18 h; Potency, µM (top dose mostly 46.1 µM), for the others: at the top dose activity change, negative = cytotoxicity, actives largely listed as cytotoxic; 410,000 compounds, 0.76% hits
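CellTiter-Glo luminescence gave cytotoxicity after 18 hours at 37 degrees C. The cells were HepG2 CAGA-GFP in 1% FBS DMEM, stimulated with 500 pg/mL TGF-beta after compound addition. %Activity was normalised to no-cell wells (complete cell-killing) and DMSO (no toxicity), and curves were fitted and classified.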
HT1080 IDH1KD tx: HT-1080 IDH1 knockdown cell toxicity (counter line); HT-1080 IDH1 knockdown viability, ATP luminescence, 48 h; Potency, µM (highest dose often 46.1 µM), for the others: top-dose activity, negative = toxicity, hits mostly cytotoxic; 360,000 compounds, 2% hits; AID 686971;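 also: 0% = DMSO wells and -100% = cell-free medium wells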
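IDH1KD HT-1080 cells, 750/well, RPMI + 5% FBS; compound pinned after 2 h settling; 48 h, 37 °C; CellTiter-Glo luminescence; % activity normalised to DMSO and no-cell wells; curves fitted, classed by r2 and efficacy.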
HT1080NT lethal: kills 2HG-producing HT-1080-NT fibrosarcoma cells; HT-1080-NT fibrosarcoma viability, CellTiter-Glo ATP luminescence, 48 h; Potency, µM (series often up to 46.1 µM), inactives show at the highest dose activity, negative = less viability, hits mostly cytotoxic; 360,000 compounds, 1.6% hits;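 also: NT is the 2HG producing partner of a matched IDH1 knockdown line; 0% = DMSO-treated cells and -100% = media-only wells without cells; nearly all actives have a fitted effect of over 55% in size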
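Viability by CellTiter-Glo luminescence after 48 h compound exposure at 37C of HT-1080-NT cells (750/well, RPMI, 5% FBS). % activity scaled between DMSO wells and medium-only wells, then curve-fitted and categorized by curve class.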
TGFb SMAD3 inh: TGF-b pathway inhibition | HepG2 CAGA-GFP TGF-b/SMAD3 reporter, GFP fluorescence, 18 h; TGF-beta stimulated, 500 pg/mL final | Potency, µM (top dose mostly 46.1 µM), without a hit: at the top dose activity, negative = inhibition, most hits filed as inhibitors | 410,000 compounds, 1.2% hits | AID 588855; also: % is scaled to controls: 0 for no effect and ±100 for the full control effect; nearly all actives have a fitted effect of over 65% in size
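Inhibition of TGF-beta-driven CAGA-GFP reporter expression in HEPG2 cells is measured by cellular GFP fluorescence after 18 h stimulation with 500 pg/mL recombinant TGF-beta in 1% FBS medium at 37 degrees C.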
DT40 TDP1 no CPT: qHTS for Inhibitors of human tyrosyl-DNA phosphodiesterase 1 (TDP1): qHTS in cells in absence of CPT | DT40 Tdp1-/- hTDP1 cells, no CPT, ATP luminescence, 48 h | Potency, µM (top dose mostly 46.2 µM), for inactives: top-dose activity change, negative = growth inhibition, actives largely listed as inhibitors | 420,000 compounds, 15% hits; also: % is scaled to controls: 0 for no effect and ±100 for the full control effect; nearly all actives have a fitted effect of over 55% in size
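Luminescent ATP content (CellTiter-Glo) served as the growth readout. Knockout chicken DT40 cells expressing human TDP1 were exposed to compounds without camptothecin for a minimum 48 hr at 37 °C.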
DT40 TDP1 CPT: growth inhibition of DT40 Tdp1-/-;hTDP1 cells with camptothecin (screen for TDP1 inhibitors). 420,000 compounds, 12% hits. AID 686979. chicken DT40 Tdp1-/-;hTDP1 cells + 20 nM CPT, ATP luminescence, 48 h. Potency, µM (top dose mostly 46.2 µM), without a hit: top-dose activity change, negative = growth inhibition, most hits filed as inhibitors; also: % is scaled to controls: 0 for no effect and ±100 for the full control effect; nearly all actives have a fitted effect of over 55% in size
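Chicken DT40 Tdp1-/- cells complemented with human TDP1, 400 cells/well, exposed to compounds plus 20 nM camptothecin for at least 48 h at 37 C; viability read as ATP content by CellTiter-Glo luminescence.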
Starred values were filed as active, the others as inactive; ? = inconclusive; / = no result shown; ! = not active in a repeat; [ ] = remark or other dose. Calls follow the shape of the dose curve; as a rule, active = well fitted curve in the direction sought with a large enough effect; inconclusive = small, poorly fitted or top-dose-only effect, or another doubt; inactive = no such curve, though single readings can be large; an effect the other way counts as inactive or inconclusive. Potency is read from the fitted curve at half-maximal effect.

SMILES	HepG2 tox	HT1080 IDH1KD tx	HT1080NT lethal	TGFb SMAD3 inh	DT40 TDP1 no CPT	DT40 TDP1 CPT
Cc1cccc(CNc2ncnc3ccc(-c4ccc(C(=O)N(C)C)cc4)cc23)c1	/	/	/	/	25.9µM*	?
CCC(C)Sc1c(C(C)C)cnc2c1c(=O)n(C)c(=O)n2C (centres undefined)	-46.2%	/	/	-3.0%	13µM*	23.1µM*
CN1CCc2c(sc(NC(=O)c3ccco3)c2C(N)=O)C1	-21.4%	8.9%	11.2%	-6.2%	-0.8%	12.7%
COc1ccccc1C(=O)COC(=O)c1ccc(N(C)C)cc1	-2.6%	-2.3%	-0.1%	0.6%	18.4µM*	?
CCN(CC)S(=O)(=O)c1ccc(N2CCCCC2)c(NC(=O)C2CCN(C(=O)c3ccc(F)cc3)CC2)c1	-16.7%	-11.6%	1.1%	-22.5%	23.1µM*	?
O=C1C(=Cc2ccccc2[N+](=O)[O-])Cc2ccccc21	17.8µM*	?	?	12.6µM*	3.26µM*	2.59µM*
CCOC(=O)c1c(NC(=O)CSc2nnc(-c3ccc(C)cc3)o2)sc(C(C)=O)c1C	-9.8%	2.9%	1.4%	-8.2%	-25.4%	?
NCCSc1nc2ccccc2s1	-27.7%	/	/	-13.6%	11.2µM*	?
COc1cc2cc(C(=O)NC(C)c3cccc4ccccc34)c(N)nc2cc1OC (centres undefined)	/	18.4µM*	25.9µM*	/	16.4µM*	25.9µM*
CCc1cc(=O)oc2cc(C)cc(OC(C)C(=O)NCCN3CCOCC3)c12 (centres undefined)	-8.1%	8.0%	8.8%	15.4%	-0.1%	3.9%
COc1ccc(-c2noc(CSc3nnc(C)n3-c3ccc(C)cc3)n2)cc1	-27.9%	/	/	-9.0%	?	?
COc1ccc(/C=C2/C(=O)ON=C2C)cc1Cl	-20.8%	-9.2%	-22.6%	-20.5%	?	?
CCOC(=O)N1CCN(C(=O)COC(=O)c2oc3ccc(OC)cc3c2C)CC1	-37.2%	1.9%	-4.7%	1.3%	-22.4%	-10.5%
Cc1ccccc1C(=O)Nc1cc(C(F)(F)F)ccc1-n1cncn1	-6.6%	0.0%	5.1%	-7.6%	-5.9%	20.0%
O=C(Nc1cccc(-c2nnc(-c3ccccc3)o2)c1)c1ccco1	-3.1%	21.0%	9.2%	2.3%	?	-26.3%
CC(=O)N1CC(c2ccccc2)C(c2ccc(Cl)cc2)=N1 (centres undefined)	-15.9%	-0.9%	4.4%	-43.2%	?	?
CCC(C)N=C1Sc2nc3ccc(C)cc3cc2CN1CCOC (centres undefined)	-1.0%	-3.3%	-2.5%	3.2%	?	?
CCCN(CCC)CC(O)Cn1cc(/C=C/C(=O)c2ccc(Br)cc2)c2ccccc21 (centres undefined)	-35.5%	/	/	7.7%	4.61µM*	3.26µM*
CC(c1ccccc1)n1c(SCC(=O)Nc2ccccc2)n[nH]c1=O (centres undefined)	-11.0%	-25.6%	-12.4%	0.0%	-13.3%	3.3%
O=C(CCS(=O)(=O)c1cc(Br)cc2c1N(C(=O)C1CC1)CC2)N1CCN(c2cccc(C(F)(F)F)c2)CC1	-20.9%	/	/	?	18.4µM*	16.4µM*
Cc1ccc(NC(=O)N(Cc2ccc3c(c2)OCO3)Cc2cc3cc4c(cc3[nH]c2=O)OCCO4)cc1	5.1%	3.8%	8.7%	-6.8%	?	18.4µM*
CC(=O)c1c(C)[nH]c(C(=O)OCC(=O)Nc2cccnc2Cl)c1C	-9.5%	-7.4%	0.8%	-0.4%	?	?
CCN(c1cccc(C)c1)S(=O)(=O)c1ccc(-n2cccn2)cc1	-7.6%	-7.3%	-15.2%	-20.2%	?	?
COc1cc(NC(=O)c2ccc3c(c2)OCCO3)ccc1NC(=O)c1ccccc1Cl	-13.9%	-18.6%	-25.7%	-19.3%	-25.9%	?
Cn1cc(CCCC(=O)NCc2ccccc2Cl)c2ccccc21	-23.9%	/	/	-21.1%	?	?
SMILES	HepG2 tox	HT1080 IDH1KD tx	HT1080NT lethal	TGFb SMAD3 inh	DT40 TDP1 no CPT	DT40 TDP1 CPT
COc1cc2cc(CN(CCCN3CCOCC3)C(=O)Nc3ccc(F)cc3)c(=O)[nH]c2cc1OC	-15.0%	-11.2%	-15.5%	19.8%	?	-29.0%
COc1cc2c(cc1OC)CN(C(=O)CSc1ccccc1C)CC2	-13.1%	3.2%	-4.6%	-4.1%	?	?
Cc1ccc(-n2[nH]c(C)c(C=Nc3ccc4[nH]c(=O)[nH]c4c3)c2=O)cc1C	-83.8%	23.1µM*	23.1µM*	-5.6%	20.6µM*	?
Cc1c2cnn(CC(=O)N3CCOCC3)c(=O)c2c(C)n1Cc1ccccc1F	-8.5%	13.1%	15.1%	-6.6%	-17.0%	-7.3%
CCN1C(=O)C(O)(C2COC(C)(C)CC2=O)c2cc(Br)ccc21 (centres undefined)	-40.2%	?	15.8µM*	?	1.16µM*	1.3µM*
O=C(NCc1ccc2c(c1)CCO2)Nc1ccccc1	-58.4%	5.1%	14.7%	0.0%	-14.3%	14.5%
Cc1cccc(N2CCN(C(=O)C3CCN(c4ncnc5c4nc4n5CCCCC4)CC3)CC2C)c1 (centres undefined)	-11.3%	?	?	?	4.61µM*	6.51µM*
CCN(CC)Cc1c(NC(=O)c2ccccc2)sc(C)c1C	-16.1%	-10.4%	-15.1%	-19.3%	?	-4.3%
Cc1noc(C)c1C(=O)OCC(=O)c1cc(C)n(Cc2ccccc2Cl)c1C	2.5%	-24.2%	0.8%	8.2%	14.6µM*	20.6µM*
COc1ccc(-c2nnc(SCc3nnc(-c4ccc(Cl)cc4)o3)n2-c2ccccc2)cc1	-7.6%	-23.2%	-11.8%	?	16.4µM*	16.4µM*
Cc1ccc(-c2noc(CCCC(=O)Nc3cccnc3)n2)cc1	-26.6%	23.1µM*	-1.1%	6.6%	20.6µM*	?
COc1ccc2c(c1)-c1nc(-n3ncc(C(=O)NCC4CCCN(C)C4)c3C3CC3)ncc1CC2 (centres undefined)	/	/	/	/	-18.4%	3.7%[9.04 µM]
